A short description of test [1]: NCI Yeast Anticancer Drug Screen. Data for the rad50 strain (AID 155).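 Also: 0% = growth of vehicle-only cultures of the same strain.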 Conditions: S. cerevisiae rad50 strain growth inhibition; at 50.0 µM; stronger effect = higher value. An outline of the steps:
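Compounds were tested on a yeast strain with an engineered DNA damage repair alteration; the reported value is growth inhibition normalised to vehicle treatment.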

The nature of test [2]: NCI Yeast Anticancer Drug Screen. Data for the mec2-1 strain (AID 157). Conditions: S. cerevisiae mec2-1 strain, at 50.0 µM, stronger effect = higher value. In outline:
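Readout is yeast growth inhibition, normalised to vehicle-treated controls, in the mec2-1 strain exposed to compound.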

A short description of test [3]: NCI Yeast Anticancer Drug Screen. Data for the sgs1 mgt1 strain (AID 161).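 Also: 0% = growth of cultures given vehicle only.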 To be noted: S. cerevisiae sgs1 mgt1 strain, at 50.0 µM, stronger effect = higher value. An outline of the steps: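 Compounds are added to genetically altered yeast, and growth is compared with cultures given vehicle alone to give percent inhibition.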
Test [4] can be described thus: NCI Yeast Anticancer Drug Screen. Data for the cln2 rad14 strain (AID 165).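 Also: 0% = growth equal to vehicle treated cultures.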 To be noted: S. cerevisiae cln2 rad14 strain, at 50.0 µM, stronger effect = higher value. An outline of the steps: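 Relative to vehicle controls, growth inhibition of compound-treated cln2 rad14 yeast was recorded.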
A short description of test [5]: NCI Yeast Anticancer Drug Screen. Data for the bub3 strain (AID 167). Conditions: S. cerevisiae bub3 mutant strain, at 50.0 µM, stronger effect = higher value. In outline:
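Growth of a checkpoint-deficient yeast mutant is measured after compound exposure. Values represent inhibition relative to vehicle.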

The nature of test [6]: NCI Yeast Anticancer Drug Screen. Data for the mlh1 rad18 strain (AID 175). Conditions: S. cerevisiae mlh1 rad18 strain growth inhibition; at 50.0 µM; stronger effect = higher value. An outline of the steps: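 Test agents were incubated with a yeast strain of defined genotype (DNA damage repair defect). Inhibition of growth was derived by comparison with vehicle-exposed cultures.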

Each structure is given as a SMILES string. About 79,000 compounds went through this panel and 15% of them were active in at least one assay; those are over-represented in the sample as a whole. A number with no mark means an inactive call. Active and inactive are the calls of the source. Rule as the data show it: active = growth inhibition above about 70%; inactive = the rest.

For the compound `CS(=O)(=O)c1nc(Cl)c2[nH]c(Cl)nc2n1`, the growth inhibition in test [1] is 16.9%; in test [2], -19.5%; in test [3], 5.35%; in test [4], -11.3%; in test [5] it was 12.2%; in test [6], 22%.
Take `CCCCCCCCCCCO`: the growth inhibition in test [1] is -5.75%; in test [2] it was -13.2%; in test [3] it was -3.8%; in test [4] it was -6.8%; in test [5], 2.15%; in test [6], -18.8%.
Consider `CCOC(=O)C(Cl)(NC(=O)c1ccc(F)cc1)C(F)(F)F` (centres undefined), for which the growth inhibition is -6.25% in test [1]; 6.7% in test [2]; -18.5% in test [3]; 7.3% in test [4]; -12.9% in test [5]; -18.1% in test [6].
Consider `COc1ccc2oc(=S)[nH]c2c1`, for which the growth inhibition was 11.8% in test [1]; 8.6% in test [2]; 54.1% in test [3]; 9.4% in test [4]; -4.45% in test [5]; 42.7% in test [6].
Regarding `CSc1n[nH]c(NC(=O)c2ccccc2Cl)n1`, the growth inhibition is -0.9% in test [1]; 0.45% in test [2]; 1.5% in test [3]; -33.2% in test [4]; -3.1% in test [5]; 7.95% in test [6].
`COc1ccc(CCC(=O)O)c(C(CC(=O)O)C(=O)O)c1OS(=O)(=O)c1ccc(C)cc1` (centres undefined): the growth inhibition in test [1] is -21.2%; in test [2], -30.3%; in test [3] it was -40.5%; in test [4] it was 6.05%; in test [5], -33.3%; in test [6], -21.6%.
With `CC(C)(C)C(=O)OCn1cc2c(=O)[nH]cnc2n1`, the growth inhibition is 11.9% in test [1]; 8.1% in test [2]; 28.6% in test [3]; -3.75% in test [4]; -8.7% in test [5]; 9.15% in test [6].
In the case of `O=C(O)/C=C/Sc1ccc(Cl)cc1`, the growth inhibition in test [1] was 76% (active); in test [2], 32.5%; in test [3] it was 79.3% (active); in test [4], 59.9%; in test [5], 78% (active); in test [6], 78.4% (active).
For `CNC1C(CO)OC(n2cnc3c(=O)[nH]cnc32)C1O` (centres undefined), the growth inhibition was 12.2% in test [1]; -6.45% in test [2]; -11.4% in test [3]; -9.1% in test [4]; -9.2% in test [5]; 13.6% in test [6].
With `CCN(CC)CC1(CC)COC(c2ccccc2)(c2ccccc2)OC1`, the growth inhibition in test [1] is -3.3%; in test [2], -21.4%; in test [3] it was -18.6%; in test [4], -26.3%; in test [5], -14.2%; in test [6], -34.5%.
With `Cn1nc(C(=O)NN)c(=O)[nH]c1=O`, the growth inhibition in test [1] was 10.9%; in test [2], -6.75%; in test [3] it was 0.8%; in test [4], -20.6%; in test [5], 6.6%; in test [6], 16.9%.
With `O=S1(=O)Cc2ccccc2O1`, the growth inhibition in test [1] was 4.25%; in test [2], 5.2%; in test [3] it was 28.6%; in test [4] it was -3.2%; in test [5], -19%; in test [6], 33%.
`COc1ccc(OCc2nc3cc(C(F)(F)F)ccc3nc2-c2ccccc2)cc1`: the growth inhibition in test [1] is -2.65%; in test [2] it was 3.45%; in test [3] it was 11.2%; in test [4], 5.2%; in test [5] it was 25.9%; in test [6], -70.4%.
On to `O=C1CCCNC(=O)CCCN1`, for which the growth inhibition in test [1] is 15%; in test [2], -9.55%; in test [3] it was -5.45%; in test [4], -40.5%; in test [5], -14.3%; in test [6], -5.9%.
For the compound `COC(=O)c1[nH]c(=O)c(C#N)c(C(=O)OC)c1C(=O)c1cccnc1`, the growth inhibition is 2.95% in test [1]; -3.55% in test [2]; -5.2% in test [3]; 18.7% in test [4]; -17.4% in test [5]; 25.6% in test [6].
For the compound `N#Cc1ccccc1CC(O)(c1ccccc1)c1ccccc1`, the growth inhibition in test [1] was 36.5%; in test [2], -5.85%; in test [3], -7.75%; in test [4], 13.7%; in test [5], -10.2%; in test [6] it was 9.8%.
As for `C#CCC(O)c1ccc(OC)c(OCc2ccccc2)c1` (centres undefined), the growth inhibition was -6.05% in test [1]; -17.9% in test [2]; 18.6% in test [3]; 4.4% in test [4]; 4.45% in test [5]; -1.4% in test [6].
With `CCCCCCCCCCCCCCCCCCCCCCCCSC(=N)N`, the growth inhibition is 10.6% in test [1]; 0.15% in test [2]; 16.5% in test [3]; 26.4% in test [4]; -6.15% in test [5]; 12.9% in test [6].
With `O=C(O)/C(=C\c1cccc(O)c1)c1ccccc1`, the growth inhibition was -19.4% in test [1]; -30.4% in test [2]; -16.4% in test [3]; -6.65% in test [4]; -3.2% in test [5]; -6% in test [6].
In the case of `OCc1ccccc1C1CSCSC1`, the growth inhibition was -7.2% in test [1]; -29.1% in test [2]; -37.5% in test [3]; -30.9% in test [4]; -21.4% in test [5]; -12.2% in test [6].
Turning to `CC1=NC(=O)CNN1C1=NNC2(C(=O)N1)c1ccccc1-c1ccccc12`, the growth inhibition in test [1] was -11.1%; in test [2], -7.3%; in test [3], -15.2%; in test [4] it was 0.85%; in test [5], -7.3%; in test [6], -25.1%.
As to `O=C(Oc1ccco1)c1ccc([N+](=O)[O-])cc1`, the growth inhibition in test [1] was 2.55%; in test [2], 0.6%; in test [3], -4.7%; in test [4], -17.2%; in test [5], 0.1%; in test [6], -9.8%.
With `CCNC(=O)OCCN(C)CCOC(=O)NCC`, the growth inhibition in test [1] was -10%; in test [2] it was 9.55%; in test [3], -4.15%; in test [4] it was -20%; in test [5], -7.7%; in test [6], -0.7%.
For the compound `CC(=O)N(c1ccc(NC(=O)c2ccc(N3C(=O)c4ccccc4C3=O)cc2[N+](=O)[O-])cc1)c1cc[n+](C)cc1`, the growth inhibition was -13.8% in test [1]; 2.3% in test [2]; -1% in test [3]; 9.35% in test [4]; -5.1% in test [5]; 3.75% in test [6].
As for `O=c1ccc2ccc(-c3cnc(O)[nH]c3=O)oc-2c1`, the growth inhibition is 25.6% in test [1]; 2.05% in test [2]; 5.35% in test [3]; 1.4% in test [4]; 2.25% in test [5]; 10.3% in test [6].
With `CCCC(C)C(SC(CC)C(N)=O)C(=O)O` (centres undefined), the growth inhibition was -3.5% in test [1]; -5.15% in test [2]; 5.1% in test [3]; -12.8% in test [4]; 10.5% in test [5]; -9.15% in test [6].
Consider `O=[N+]([O-])c1ccc(CCCCCc2ccccc2)cc1`, for which the growth inhibition is -6.15% in test [1]; -17.6% in test [2]; 0.6% in test [3]; -75.2% in test [4]; 4.5% in test [5]; -21.4% in test [6].
As for `C/C(=N/Nc1ccc([N+](=O)[O-])cc1[N+](=O)[O-])c1ccc(Sc2ccc(/C(C)=N/Nc3ccc([N+](=O)[O-])cc3[N+](=O)[O-])cc2)cc1`, the growth inhibition in test [1] was -13.2%; in test [2], -21.1%; in test [3], -10.3%; in test [4], -19.4%; in test [5], -14.9%; in test [6], -23.4%.
In the case of `CCN(CC)CCCC(C)Nc1c2ccc(Cl)cc2nc2c(Cl)cc(Cl)cc12` (centres undefined), the growth inhibition in test [1] was -8.55%; in test [2], 4.75%; in test [3] it was 2.5%; in test [4], 23.6%; in test [5], 28.3%; in test [6], -8.85%.
`Clc1ccccc1C(CI)c1ccccc1Cl`: the growth inhibition in test [1] is 25.6%; in test [2], 9.75%; in test [3] it was 15.2%; in test [4], 13.4%; in test [5], -1.2%; in test [6] it was 10.1%.
For the compound `O=C(Nc1ccc(Cl)c(Cl)c1)Oc1ccc2ccccc2c1`, the growth inhibition is 13.4% in test [1]; 24.9% in test [2]; 34.5% in test [3]; -0.35% in test [4]; 4.1% in test [5]; 61.1% in test [6].
Take `CC1C(=NO)C(C)C(c2ccccc2)N(N=O)C1c1ccccc1` (centres undefined): the growth inhibition in test [1] is -12.6%; in test [2] it was -20.5%; in test [3], -6.1%; in test [4], 3.25%; in test [5], 0.45%; in test [6], 26.4%.
`Cc1ccc(N2C(=O)c3ccccc3NC2(C)CCl)cc1` (centres undefined): the growth inhibition in test [1] is 4.55%; in test [2], -9.25%; in test [3], 10.9%; in test [4] it was -3.7%; in test [5], 33.1%; in test [6], 1.3%.
`CC(C)(C#N)OC(=O)Nc1c(Cl)cccc1Cl`: the growth inhibition was 2.4% in test [1]; -23.2% in test [2]; 5.15% in test [3]; 3.6% in test [4]; 11.2% in test [5]; 6.5% in test [6].
As for `NC(N)=N/N=C/C(=N\N=C(N)N)C(O)CO` (centres undefined), the growth inhibition was 28.9% in test [1]; -4.45% in test [2]; 1.85% in test [3]; 2.4% in test [4]; 4.85% in test [5]; -9.1% in test [6].
As to `Cc1nc(C)c(C(=O)NNC(=O)Cc2ccccc2)cc1C(=O)NNC(=O)Cc1ccccc1`, the growth inhibition in test [1] is -32%; in test [2], 1.35%; in test [3], -0.9%; in test [4] it was 15.5%; in test [5], -5.55%; in test [6], -32.4%.
In the case of `CCOC(=O)C1=C(C)Oc2cc3c(cc2C1c1ccc(OC)cc1)OCO3` (centres undefined), the growth inhibition in test [1] was 3.9%; in test [2] it was 5.8%; in test [3], 23.5%; in test [4], -39.8%; in test [5] it was 31.4%; in test [6], 6.65%.
Take `CCOC(=O)c1nc2ccc(C(F)(F)F)cc2nc1NCc1ccc(OC)cc1`: the growth inhibition in test [1] is 4.6%; in test [2] it was 9.8%; in test [3], -1.15%; in test [4] it was 17.2%; in test [5], 5.15%; in test [6] it was -15.7%.
Regarding `Nc1cc(=O)[nH]c(N2CCN(c3ccccc3)CC2)n1`, the growth inhibition in test [1] was 1.15%; in test [2], -4.9%; in test [3] it was -14.3%; in test [4] it was 6.15%; in test [5] it was 6.15%; in test [6], 12.4%.
Consider `NNC(=O)C(=O)Nc1nccs1`, for which the growth inhibition in test [1] was 0.65%; in test [2] it was 0.85%; in test [3], 2.05%; in test [4], 6.95%; in test [6], -4.6%.
On the same counts, the results for `O=C(OCCCl)C1OC(n2cc(F)c(=O)[nH]c2=O)CC1O` (centres undefined) are 23.4%, 3.35%, 2.5%, 8.7% and -3.1%.
